# Laboratory results published in the supplement of paper PMC6555819.
# Tests used:
# Assay in all cases: PBM binding z-score (relative to random genomic background probes); higher = stronger binding; sequences stand for … in GC…GCGATTGACAGCGTAGAATGAAGG
# [1] = system: FXR:RXRa (NR concentration 270 nM, RXRa partner concentration 90 nM)
# Method in brief: (§1)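 The probes on custom Agilent 4×180K protein-binding microarrays were double-stranded, with 34-nt variable regions bearing direct-repeat seeds, single-nucleotide variants, half-site ablations and random human genomic background sequences. Incubation lasted 1 h with ligand-free nuclear receptor dimers in PBS pH 7.4, 2% milk, 0.02% Triton X-100, 1 mM DTT, 0.2 mg/mL BSA and 0.4 mg/ml salmon testes DNA. Antibodies against each partner (one per run) detected bound dimers, and fluorescence scans were regression-normalized. Binding z-scores take the random background probes as reference.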
# [2] = system: LXRa:RXRa (NR concentration 270 nM, RXRa partner concentration 90 nM)
# Method in brief: as §1
# [3] = system: LXRa homodimer (NR concentration 270 nM)
# Method in brief: as §1
# [4] = system: LXRb:RXRa (NR concentration 270 nM, RXRa partner concentration 90 nM)
# Method in brief: as §1
# [5] = system: LXRb homodimer (NR concentration 270 nM)
# Method in brief: as §1
# [6] = system: PPARa:RXRa (NR concentration 270 nM, RXRa partner concentration 90 nM)
# Method in brief: as §1
# [7] = system: PPARg:RXRa (NR concentration 180 nM, RXRa partner concentration 90 nM)
# Method in brief: as §1
# [8] = system: PPARg:RXRa 270nM:90nM, anti-RXR (NR concentration 270 nM, RXRa partner concentration 90 nM)
# Method in brief: as §1
# [9] = system: PPARg:RXRa 30nM:10nM, anti-RXR (NR concentration 30 nM, RXRa partner concentration 10 nM)
# Method in brief: as §1
# [10] = system: PPARg:RXRa 90nM:30nM, anti-RXR (NR concentration 90 nM, RXRa partner concentration 30 nM)
# Method in brief: as §1
# [11] = system: PPARg:RXRa DBDmut IVT, anti-RXR (DBD mutation: RXRa K156A/R161A, NR concentration 270 nM, RXRa partner concentration 90 nM)
# Method in brief: as §1
# [12] = system: PPARg:RXRa IVT, anti-PPARg (NR concentration 270 nM, RXRa partner concentration 90 nM)
# Method in brief: as §1
# [13] = system: PPARg DBDmut:RXRa IVT, anti-PPARg (DBD mutation: PPARg1 K132A/R137A, NR concentration 270 nM, RXRa partner concentration 90 nM)
# Method in brief: as §1
# [14] = system: PPARg DBDmut IVT, anti-PPARg (DBD mutation: PPARg1 K132A/R137A, NR concentration 270 nM)
# Method in brief: as §1
# [15] = system: PPARg homodimer (NR concentration 180 nM)
# Method in brief: as §1
# [16] = system: PXR:RXRa (NR concentration 270 nM, RXRa partner concentration 90 nM)
# Method in brief: as §1
# [17] = system: PXR homodimer (NR concentration 270 nM)
# Method in brief: as §1
# [18] = system: RARa:RXR (NR concentration 270 nM, RXRa partner concentration 90 nM)
# Method in brief: as §1
# [19] = system: RARa homodimer (NR concentration 270 nM)
# Method in brief: as §1
# [20] = system: RARb:RXRa (NR concentration 270 nM, RXRa partner concentration 90 nM)
# Method in brief: as §1
Sequence,PBM binding z-score [1],PBM binding z-score [2],PBM binding z-score [3],PBM binding z-score [4],PBM binding z-score [5],PBM binding z-score [6],PBM binding z-score [7],PBM binding z-score [8],PBM binding z-score [9],PBM binding z-score [10],PBM binding z-score [11],PBM binding z-score [12],PBM binding z-score [13],PBM binding z-score [14],PBM binding z-score [15],PBM binding z-score [16],PBM binding z-score [17],PBM binding z-score [18],PBM binding z-score [19],PBM binding z-score [20]
CCTACTGGGCCATTCAGAGCTCATTGATCATATG,-0.592,-0.786,-0.476,-0.728,-0.785,0.169,0.223,0.0807,-0.459,-0.224,4.75,3.12,-0.435,-0.6,-0.275,-0.612,-0.562,-0.258,-0.409,-0.143
ATCTCTAGGTAAAACTCAGTTCAGTGAAGAACGC,0.591,0.776,0.947,0.542,1.02,0.518,0.101,0.473,0.403,0.618,2.63,1.95,0.847,0.779,1.22,1.7,1.99,0.609,1.49,0.514
CAAACTAGGTCACCGGAATGTCAAAGTCCGCATG,4.57,3.52,0.679,2.64,0.303,5.44,8.97,7.22,5.76,7.24,8.65,9.1,5.11,2.79,2.69,2.31,-0.000286,3.53,0.651,4.37
CGTCCAAGGTCATAGGAGGCCAGTGAAGACAGAT,7.24,5.75,1.07,4.34,0.536,5.51,4.37,5.03,1.54,3.73,2.81,3.75,0.813,0.508,2.54,5.33,1.53,4.52,0.617,5
GGAACGAGGGCAAACTTGATAGCATCTGTCGACG,1.14,0.523,-0.0239,0.598,-0.25,2.18,1.54,1.87,0.362,1.16,4.42,3.21,0.0378,-0.343,0.366,0.618,0.169,0.525,-0.264,2.16
TCTTATAGGTAATACAGGTGAAAGTCGGCATCTA,1.18,1.45,0.636,1.17,0.858,2.06,1.26,2.8,3.97,3.16,4.02,3.44,1.76,1.72,1.19,0.981,0.463,1.37,1.47,0.816
CTAACAAGGTGAACAAGGTCGTTGATTACTATTC,1.46,1.2,0.00841,1.71,-0.084,2.7,1.75,1.73,0.38,1.18,4.02,3.71,0.498,0.744,0.877,2.67,1.4,2.21,0.514,2.27
CAAAGTAGGTCAAAGGTCAAAGTCGAGCCAACCA,8.51,7.21,5.79,7.26,3.36,7.84,14.1,11.4,14.4,13.2,8.81,9.31,4.15,2.43,4.72,7.22,2.39,8.98,3.23,5.92
AATACAGGGTCACTAGACCAGAGTAGGTACGAAT,5.74,4.72,0.962,3.65,0.659,5.33,6.24,5.76,2.72,4.31,2.98,4.48,1.64,0.757,1.41,3.05,0.6,4.02,0.657,4.12
TCATATAGGCAAATGCTAGGTGAAAGTCCGATCT,0.729,0.526,-0.00307,0.0683,-0.278,0.735,0.411,1.55,3.12,2.14,2.29,0.809,0.452,0.623,0.286,0.34,0.108,0.528,0.507,0.0925
ATCTCTAGGTAAAGTTCAGTGCAAGATCGATAGA,1.53,2.29,2.02,1.43,0.722,2.52,3.48,4.48,2.63,4.43,2.92,2.81,0.415,1.22,2.51,2.32,1.67,1.49,1.38,2.78
GCTATTAGTTGAACGGGCAACCGAATGATTCTCG,-0.438,-0.312,-0.165,-0.485,-0.496,-0.347,0.352,0.00975,-0.295,-0.0379,0.443,-0.481,-1.02,-0.0789,-0.518,-0.435,-0.664,-0.533,-0.461,0.14
GATAGAGGGTCAAGGCCAGAGTACGCGTATTGAT,5.49,3.11,-0.2,2.76,-0.344,4.99,4.72,4.24,1.61,4.04,2.88,3.71,0.404,0.208,1.98,2.84,0.414,3.34,0.0585,4.12
AGAACGAGGGCAATGAGTTGATAGCACGGGTGGC,0.227,0.258,-0.336,-0.187,-0.464,1.14,1.4,0.948,0.0396,0.43,3.48,2.48,0.306,0.0167,0.0111,1.54,2.95,0.443,0.212,2.04
CGTCCAAGGTAATAGGAGGTCAGTGAAGACAGAT,1.29,5.47,3.58,2.99,-0.518,2.14,0.506,0.791,-0.301,0.264,0.553,1.63,0.188,-0.16,1.61,2.8,0.938,2.15,1.12,2.23
